Data on 27 compounds can be found in PubChem BioAssay.

Assay [1] in a line: growth inhibition of DIPG glioma cells, dose response, cell-based, SU-DIPG-XVII, MIPE5.0, CellTiter-Glo, qHTS (AID 1347060).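 As to AC50: cells exposed to compound for 48 hours before viability readout.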 The settings on record: SU-DIPG-XVII viability, CellTiter-Glo ATP luminescence. On the technique in general: Cellular ATP, detected with luciferase, serves as a proxy for viable cell number.
Assay [2] in a line: growth inhibition of DIPG glioma cells, dose response, cell-based, SU-DIPG-XIII, MIPE5.0, CellTiter-Glo, qHTS (AID 1347064; cut-off not given, nearly all actives have AC50 up to about 23 µM;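 as to AC50: cells exposed to compound for 48 hours before the viability read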). To be noted: SU-DIPG-XIII viability, CellTiter-Glo ATP luminescence.
The nature of assay [3]: viability loss in pontine glioma line – cell-based, SU-DIPG-XXV, MIPE5.0, CellTiter-Glo, qHTS, dose response (AID 1347065).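 Also: cells exposed to compound for 48 hours before ATP readout.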 The settings on record: CellTiter-Glo ATP luminescence.
Assay [4] in a line: JHH-DIPG-1 glioma cell viability, MIPE5.0 library, CellTiter-Glo luminescence, qHTS (AID 1347067).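 Also: cells exposed to compound for 48 hours before readout.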 The settings on record: JHH-DIPG-1 glioma viability, CellTiter-Glo ATP luminescence.
Assay [5] is described as follows: SU-DIPG-XXV glioma cell viability, MIPE5.0 library, qHTS (AID 1347068; cut-off not given, nearly all actives have IC50 up to about 30 µM;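 as to IC50: cells exposed to compound for 48 hours before viability readout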). On the technique in general: In qHTS, concentration-response curves come from the screen itself.

Where “and” joins values, the source holds several entries; their conditions need not be identical. Equal values may be shown once. Inconclusive results are not listed. Calls of active or inactive are those of the source. Unless noted, the limit is not given here; nearly all actives have AC50 up to about 26 µM.

As to `CCCCNc1ncc2c(-c3ccc(CN4CCN(C)CC4)cc3)cn(C3CCC(O)CC3)c2n1` (stereo not given), the AC50 was 1.48 µM (active) and 1.32 µM (active) in assay [1]; 2.35 µM (active) and 1.86 µM (active) in assay [2]; 742 nM (active) and 934 nM (active) in assay [3]; 3.32 µM (active) and 2.95 µM (active) in assay [4]. Further, the IC50 in assay [5] is 3.32 µM (active).

With `CC(C)Nc1cc(-c2c[nH]c(C(=O)N[C@H](CO)c3cccc(Cl)c3)c2)c(Cl)cn1`, the AC50 in assay [1] is 1.48 µM (active); in assay [2], 4.17 µM (active); in assay [3], 3.32 µM (active); in assay [4], 1.66 µM (active). Also, the 50% inhibitory concentration (IC50) in assay [5] was 14.8 µM (active).

Turning to `CC(=O)c1cc2c(o1)C(=O)c1ccccc1C2=O`, the AC50 in assay [1] is 3.32 µM (active); in assay [2] it was 0.934 µM (active); in assay [3], 2.95 µM (active); in assay [4], 1.66 µM (active). Moreover, in assay [5], the IC50 was 2.95 µM (active).

With `O=C(/C=C/c1ccc2ccc(C(F)(F)F)cc2n1)c1ccncc1`, the AC50 is 4.17 µM (active) in assay [1], 1.48 µM (active) in assay [2], 2.95 µM (active) in assay [3] and 2.35 µM (active) in assay [4]. For the same compound, the IC50 in assay [5] was 7.42 µM (active).

For `CN1C(=O)[C@@H](NC(=O)c2cc(Cc3ccccc3)on2)COc2ccccc21`, the outcome in assay [1], in assay [2], in assay [3], in assay [4] and in assay [5] was inactive.

On to `COc1cccc2c1C(=O)c1c(O)c3c(c(O)c1C2=O)C[C@@](O)(/C(CO)=N/NC(=O)CCCCCN1C(=O)C=CC1=O)C[C@@H]3O[C@H]1C[C@H](N)[C@H](O)[C@H](C)O1`, for which the concentration at half-maximal activity (AC50) was 1.05 µM (active) in assay [1], 4.68 µM (active) in assay [2], 14.8 µM (active) in assay [3] and 2.95 µM (active) in assay [4]. Further, in assay [5], the IC50 is 18.6 µM (active).

As for `Cc1ccc(NC(=O)NCc2ccc3c(c2)CN(C2CCC(=O)NC2=O)C3=O)cc1Cl` (stereo not given), the AC50 in assay [1] was 0.00742 µM (active); in assay [2] it was 0.00296 µM (active); in assay [3], 0.00186 µM (active); in assay [4], 0.00118 µM (active). Besides, the IC50 in assay [5] was 0.00372 µM (active).

In the case of `CCc1c(-c2ccccc2C)nc2c(C#N)c[nH]n2c1=O`, the compound was classed as inactive in assay [1], in assay [2], in assay [3], in assay [4] and in assay [5].

As for `COC(=O)N(C)c1c(N)nc(-c2nn(Cc3ccccc3F)c3ncccc23)nc1N`, the call in assay [1], in assay [2], in assay [3], in assay [4] and in assay [5] was inactive.

As for `CN1C(=O)[C@@H](NC(=O)c2n[nH]c(Cc3ccccc3)n2)COc2ccccc21`, the compound was classed as inactive in assay [1], in assay [2], in assay [3], in assay [4] and in assay [5].

`O=C(CCCc1ccc2cccnc2n1)NCc1cc(-c2ccc(F)c(C(F)(F)F)c2)no1`: the outcome in assay [1], in assay [2], in assay [3], in assay [4] and in assay [5] was inactive.

As for `COc1ccc(N(C)c2nc(C)nc3ccccc23)cc1`, the AC50 in assay [1] was 0.00833 µM (active); in assay [2], 0.00934 µM (active); in assay [3] it was 0.0059 µM (active); in assay [4], 0.0105 µM (active). In addition, the IC50 in assay [5] was 0.0166 µM (active).

On to `CCCC1(CCC)CCC2(CCN(CCCN(CC)CC)C2)CC1`, for which the AC50 in assay [1] is 7.42 µM (active); in assay [2], 4.17 µM (active); in assay [3], 6.61 µM (active); in assay [4] it was 3.72 µM (active). Also, the IC50 in assay [5] was 10.5 µM (active).

In the case of `CC(C)(C)C(=O)N1N=CC[C@H]1c1ccccc1`, the compound was classed as inactive in assay [1], in assay [2], in assay [3], in assay [4] and in assay [5].

On to `Cc1[nH]c(/C=C2\C(=O)Nc3ccc(F)cc32)c(C)c1C(=O)NCCN1CCCC1`, for which the AC50 in assay [1] was 12.9 µM (active); in assay [2], 7.23 µM (active); in assay [3] it was 6.45 µM (active); in assay [4], 10.2 µM (active). Further, the compound was classed as inactive in assay [5].

`CCN1CCN(Cc2ccc(NC(=O)Nc3ccc(Oc4cc(NC)ncn4)cc3)cc2C(F)(F)F)CC1`: the AC50 in assay [1] is 7.42 µM (active); in assay [2], 3.32 µM (active); in assay [3], 10.5 µM (active); in assay [4], 3.72 µM (active). Moreover, the IC50 in assay [5] was 7.42 µM (active).

Consider `C=C1C[C@H]2C=Nc3cc(OCCCOc4cc5c(cc4OC)C(=O)N4CC(=C)C[C@H]4C=N5)c(OC)cc3C(=O)N2C1`, for which the AC50 in assay [1] was 0.00186 µM (active); in assay [2], 0.0209 µM (active); in assay [3] it was 0.0166 µM (active); in assay [4], 0.00372 µM (active). Besides, in assay [5], the IC50 was 0.0742 µM (active).

For the compound `COc1cc2c(Oc3ccc4[nH]c(C)cc4c3F)ccnc2cc1OCC1(N)CC1`, the AC50 is 3.32 µM (active) in assay [1], 2.95 µM (active) in assay [2], 2.95 µM (active) in assay [3] and 5.9 µM (active) in assay [4]. The IC50 in assay [5] is 16.6 µM (active).

Regarding `COc1ccc(N2C(=O)N(c3c(C)cccc3Cl)Cc3cnc(Nc4ccc(C5CCN(C)CC5)cc4OC)nc32)nc1`, the AC50 was 3.72 µM (active) in assay [1], 9.34 µM (active) in assay [2], 9.34 µM (active) in assay [3] and 16.6 µM (active) in assay [4]. In addition, the IC50 in assay [5] is 14.8 µM (active).

For the compound `O=C(/C=C\n1cnc(-c2cc(C(F)(F)F)cc(C(F)(F)F)c2)n1)NNc1cnccn1`, the AC50 is 1.66 µM (active) in assay [1], 16.6 µM (active) in assay [2], 4.17 µM (active) in assay [3] and 16.6 µM (active) in assay [4]. Further, the IC50 in assay [5] is 14.8 µM (active).

Regarding `COc1cc(C(=O)NC2CCN(C)CC2)c(F)cc1Nc1ncc2c(n1)N(C1CCCC1)CC(F)(F)C(=O)N2C`, the AC50 is 0.0934 µM (active) in assay [1], 1.86 µM (active) in assay [2], 0.118 µM (active) in assay [3] and 20.9 µM (active) in assay [4]. Besides, the IC50 in assay [5] is 4.17 µM (active).

Turning to `COc1cc2c3c(n(CCCNCCO)c(=O)c2cc1OC)-c1cc2c(cc1C3=O)OCO2`, the AC50 in assay [1] is 0.105 µM (active); in assay [2], 2.95 µM (active); in assay [3], 4.68 µM (active); in assay [4], 2.63 µM (active). Moreover, the IC50 in assay [5] is 9.34 µM (active).

Regarding `CCc1cccc2c3c([nH]c12)[C@@](CC)(CC(=O)O)OCC3`, the compound was called inactive in assay [1], in assay [2], in assay [3], in assay [4] and in assay [5].

In the case of `Cc1cccc(Oc2cnc(=O)[nH]c2)c1`, the outcome in assay [1], in assay [2], in assay [3], in assay [4] and in assay [5] was inactive.

Turning to `Cn1ncc(Cl)c1-c1cc(C(=O)N[C@H](CN)Cc2ccc(F)c(F)c2)sc1Cl`, the AC50 in assay [1] was 18.6 µM (active); in assay [2], 2.35 µM (active); in assay [3] it was 1.32 µM (active); in assay [4], 16.6 µM (active). Besides, the IC50 in assay [5] was 16.6 µM (active).

With `CNC(=O)c1ccccc1Nc1nc(Nc2ccc3c(c2OC)CCC[C@@H](N2CCN(CCO)CC2)C3)ncc1Cl`, the AC50 is 2.35 µM (active) in assay [1], 1.48 µM (active) in assay [2], 0.833 µM (active) in assay [3] and 5.9 µM (active) in assay [4]. In assay [5], the IC50 was 11.8 µM (active).

`N#Cc1ccc(N(Cc2ccc(Br)cc2)n2cnnc2)cc1`: the outcome in assay [1], in assay [2], in assay [3], in assay [4] and in assay [5] was inactive.

The AC50 is the concentration giving half of the maximal activity seen. By IC50 is commonly meant the concentration that inhibits the measured activity by half.
